Laboratory results: PubChem BioAssay (NCI)
This is part of a sample that, as a whole, favours compounds with a hit. Of some 83,000 tested, about 20% had one in any assay.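 Cells were grown in 96-well plates and exposed to the test compound at a single concentration for 48 hours; results are reported as percent growth, with values below 10 considered active.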 A number with no mark means an inactive call. The source made the active and inactive calls.

system: MDA-MB-468 breast; test: NCI-60 one-dose screen, 48 h (100 = growth as untreated, 0 = no growth, -100 = all killed); conditions: 10 µM unless noted

Compound	growth
Cc1c(C(=O)NCCC(=O)NO)sc2ncnc(Nc3ccc(NC(=O)Nc4cccc(C(F)(F)F)c4)cc3)c12	97.2%
COc1ccc2nc3cc(Cl)ccc3c(Nc3ccc(N(C)C)cc3)c2c1	73.7%
COc1ccc(-c2n[nH]nc2-c2cc(OC)c3c(c2)OCO3)cc1	38.6%
CCCCCCCCCCCCCCCCC(=O)O.CCCCCCCCCCCCCCCCCC(=O)O.CCCCCCCCCCCCCCCCCC(=O)O.CCCCCCCCCCCCCCCCCC(=O)O.CCCCCCCCCCCCCCCCCC(=O)O.CO[CH-]OC12COC1CC(O)C1(C)C(O)C(OC(C)O)C3=C(C)C(OC(=O)C(O)C([NH-])c4ccccc4)CC(O)(C(OC(=O)c4ccccc4)C21)C3(C)C.[Cu+].[Zn].[Zn].[Zn].[Zn].[Zn] (stereo not given)	-13.3% (active)
COc1cccc(CNCCN2C(=O)c3ccc4c5c(ccc(c35)C2=O)C(=O)N(CCNCc2cccc(OC)c2)C4=O)c1	89.9%
c1ccc(CCCCc2ccc3ccccc3n2)cc1	111%
COc1cc2cc(Oc3ccc(NC(=O)Nc4ccc(F)c(C(F)(F)F)c4)cc3)c(C)nc2cc1OCCN1CCOCC1	-15.6% (active)
O=C1/C(=C\c2cn(-c3nc(N4CCOCC4)nc(N4CCOCC4)n3)c3ccccc23)c2ccccc2N1c1c(Cl)cccc1Cl	17%
OC(c1ccccc1)(c1ccccc1)c1ccccc1-c1ccccc1	69.1%
COc1ncc(-c2ccc3nccc(C#CCCCCC(=O)O)c3c2)cc1NS(=O)(=O)c1ccc(F)cc1F	-29.4% (active)
CCOc1nc(-c2ccccc2)cc2c(O)c(C(=O)N/N=C/c3ccc(O)cc3O)[nH]c(=O)c12	29.9%
COc1c(O)cc2oc3cc(O)c(CC=C(C)C)c(O)c3c(=O)c2c1CC=C(C)C	71.2%
C=C(C)[C@@H]1CCC[C@]2(C(=O)N3CCN(C)CC3)CC[C@]3(C)[C@@H](CC[C@@H]4[C@@]5(C)CC/C(=N\NC(=O)c6ccncc6)C(C)(C)[C@@H]5CC[C@]43C)[C@@H]12	113%
Nc1ccn(C2OC(F)(CO)C(O)C2F)c(=O)n1 (stereo not given)	76.2%
CC(=O)O[C@@H]1[C@@H](OC(C)=O)[C@H](OC(C)=O)CO[C@H]1Nc1cccc2ccccc12	104%
COc1ccc(Nc2ncc(Br)c(NCCCNC(=O)C3CCC3)n2)cc1	71.2%
N#Cc1nc(-c2ccc(F)cc2)oc1S(=O)(=O)N1CCN(c2ccc(F)cc2)CC1	86.9%
CCOC(=O)c1cc(C(=O)c2cc(OC)cc(OC)c2)n2nc(C)ccc12	29.8%
Oc1ccccc1N=Cc1c(O)ccc2ccccc12	83.2%
CC(=O)C1=C(C)NC(NNc2ccccc2)=NC1c1ccc([N+](=O)[O-])cc1 (stereo not given)	92.3%

Compound	growth
CN(C)CCCSc1ccccc1NC1=C(Cl)C(=O)C(Nc2ccccc2SCCCN(C)C)=C(Cl)C1=O	-61.4% (active)
COc1cc(/C=C2\C(=O)ON=C2C)cc(OC)c1OC	107%
COC(=O)[C@H]1CCCN1C(=O)[C@H]1CCCN1C(=O)[C@@H](Cc1c[nH]c2ccccc12)NC(=S)Nc1cc(C(F)(F)F)cc(C(F)(F)F)c1	21%
Cc1ccc(C=C2C(=O)NC(=O)NC2=O)cc1	108%
Oc1c(Cl)cc(Cl)cc1C(c1cc(Cl)cc(Cl)c1O)C(Cl)(Cl)Cl	-30.5% (active)
C=C(C)[C@@H]1CC[C@]2(C)[C@H](CC[C@@H]3[C@@H]([C@@](C)(O)CCC=C(C)C)CC[C@]32C)[C@@]1(C)CCC(=O)N1CCN(C)CC1	-82.2% [100 µM] (active)
C=C1C(=O)O[C@H]2[C@H]1CC/C(COC(=O)C(=O)c1c[nH]c3ccc(Cl)cc13)=C\CC[C@@]1(C)O[C@@H]21	-67.3% (active)
CCCCCCCCCCCCCCCCCC1=NC(C)(C)CN1CC(C)O (stereo not given)	115%
COc1ccc(OC)c(-c2ccc(-c3ccccc3N)c3[nH]c4ccccc4c23)c1	72.1%
CCN(C(C)=O)c1ccc([N+](=O)[O-])cc1	103%
Cc1c(C(=O)O)nnn1-c1nccs1	107%
Fc1ccc(-c2cc(C(Cl)Cl)no2)cc1	104%
COC(=O)C1CC(=O)N(C(=O)Nc2ccc(Cl)cc2Cl)C1 (stereo not given)	97.8%
CCN(CC)c1cc(C)c(Cc2c(OC)ccc3ccccc23)cc1C	99.6%
NC(CC(=O)O)C(=O)OCc1ccccc1 (stereo not given)	89.4%
NC(=S)N/N=C/C(=O)O	37.7%
COc1cc(C2CC(=O)Nc3c2c(C)nn3-c2nc3ccccc3[nH]2)c(OC)c(OC)c1OC (stereo not given)	31.1%
COc1ccc(Oc2ccc(C3CC(c4cc(OC)c(OC)c(OC)c4)=NN3C(C)=O)cc2)cc1 (stereo not given)	4.96% (active)
COc1ccc(N/N=C/c2c(-c3ccc(S(C)(=O)=O)cc3)nc3ccccn23)cc1	58.2%
CCCCCCCCN1C(=O)/C(=c2\sc3n(c2=O)C2C(NN=3)N(CC)C(=O)N2CC)c2ccccc21 (stereo not given)	68.3%
